# From PubChem BioAssay (NCATS)
# Records with an inconclusive call do not appear. The source made the active and inactive calls. Unless noted, how the calls were made is not given here.
# Legend:
# [1] = qHTS profiling of the MIPE4 collection as inhibitors of Plasmodium falciparum (3D7) proliferation (AID 743344);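 further: scaled between DMSO vehicle wells and 0.29 µM artemisinin as full inhibition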; details: P. falciparum 3D7 in erythrocytes, SYBR Green DNA fluorescence, 72 h; at 28.5 µM unless noted
# Summary of the method: (§1)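 Erythrocytes infected with P. falciparum (0.3% parasitemia, 2.5% hematocrit) incubated with compounds 72 h at 37 C, 5% CO2. Lysis with saponin/Triton buffer containing SYBR Green I, overnight at room temperature in the dark; DNA fluorescence (485/535 nm) normalised to 0.29 uM artemisinin and DMSO.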
# [2] = qHTS profiling of the MIPE4 collection as inhibitors of Plasmodium falciparum (DD2) proliferation (AID 743345); details: P. falciparum Dd2 in erythrocytes, SYBR Green DNA, 72 h; at 28.5 µM unless noted
# Summary of the method: as §1
# [3] = qHTS profiling of the MIPE4 collection as inhibitors of Plasmodium falciparum (HB3) proliferation (AID 743347);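 further: plate controls were DMSO vehicle wells for no effect and artemisinin wells for full effect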; details: P. falciparum HB3 in erythrocytes, SYBR Green DNA, 72 h; at 28.5 µM unless noted
# Summary of the method: as §1
# [4] = High-throughput drug toxicity screening in the BPDCN cell line Gen2.2 (AID 1224824); details: Gen2.2 BPDCN cells; at 45.8 µM (top of the series) unless noted;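 further: cells exposed to compounds for 48 h before reading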
# Summary of the method: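 Gen2.2 cells (500/well) in phenol red-free RPMI with 10% FBS were exposed to compounds for 48 h at 37 °C, 5% CO2. Viability was read by CellTiter-Glo luminescence and normalized to DMSO (100%) and 9.2 uM bortezomib (0%).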
# [5] = High-throughput drug toxicity screening in the BPDCN cell line Cal-1 (AID 1224825); details: Cal-1 BPDCN cell viability, qHTS; at 45.8 µM (top of the series) unless noted
# Summary of the method: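 Cal-1 cells, 500 per well in phenol-red-free RPMI with 10% FBS, exposed to compounds for 48 hours at 37C, 5% CO2. Viability read by CellTiter-Glo luminescence; percent activity normalized to DMSO (100%) and 9.2 uM bortezomib final (0%).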
# [6] = qHTS assay for measurement of the activity of small molecule inhibitors on Zika virus induced Caspase-3 activity in human iPSC derived neural progenitor cells (hNPCs) (AID 1224857; active means well fitted curve in the direction sought with a large enough effect; an effect the other way counts as inactive or inconclusive; further: nearly all actives have a fitted effect of over 65% in size; further: potency means the concentration at half of the fitted maximal effect)
# Summary of the method: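 Caspase-3/7 induction by a 6-hour ZIKV infection was quantified with a luminescent Caspase-Glo 3/7 reagent incubated 30 minutes at room temperature. Compounds were preincubated with hNPCs for 1 hour; inhibition was calculated against uninfected and infected control wells.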
# [7] = qHTS assay for measurement of the activity of small molecule inhibitors on Zika virus induced Caspase-3 activity in human astrocytoma cells (AID 1224859; active means well fitted curve in the direction sought with a large enough effect; an effect the other way counts as inactive or inconclusive; further: potency means the concentration at half of the fitted maximal effect)
# Summary of the method: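 In SNB-19 cells plated at 250 cells/well and grown 16-20 h, compounds were applied 1 h before ZIKV (2 FFU/cell). Six hours later caspase-3/7 luminescence was recorded.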
# [8] = qHTS Screen of the MIPE 4.0 Collection Against Ewings Sarcoma (RDES) (AID 1259252; active means well fitted curve in the direction sought with a large enough effect; an effect the other way counts as inactive or inconclusive; further: nearly all actives have a fitted effect of over 35% in size; further: potency means the concentration at half of the fitted maximal effect)
# Summary of the method: (§2)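 Dose series incubated 48 h with cells in RPMI plus 5% FBS, glutamine and penicillin/streptomycin; cell viability then quantified via CellTiter-Glo.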
# [9] = qHTS Screen of the MIPE 4.0 Collection Against Ewings Sarcoma (EW8) (AID 1259255; active means well fitted curve in the direction sought with a large enough effect; an effect the other way counts as inactive or inconclusive; further: nearly all actives have a fitted effect of over 35% in size; further: potency means the concentration at half of the fitted maximal effect;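 on viability: 100% = DMSO-treated cells and 0% = medium-only wells without cells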)
# Summary of the method: as §2
# [10] = qHTS Screen of the MIPE 4.0 Collection Against Ewings Sarcoma (TC32) (AID 1259256; active means well fitted curve in the direction sought with a large enough effect; an effect the other way counts as inactive or inconclusive; further: nearly all actives have a fitted effect of over 45% in size; further: potency means the concentration at half of the fitted maximal effect)
# Summary of the method: as §2
# [11] = qHTS profiling of the MIPE4 collection as inhibitors of Plasmodium falciparum (DD2) proliferation (Rep 2) (AID 743346); details: P. falciparum Dd2 in erythrocytes, SYBR Green DNA, 72 h; at 28.5 µM unless noted
# Summary of the method: as §1
# [12] = qHTS profiling for inhibitors of Plasmodium falciparum (HB3) proliferation (AID 743324; active means well fitted curve in the direction sought with a large enough effect; an effect the other way counts as inactive or inconclusive;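 further: 100% = DMSO vehicle wells and 0% = artemisinin-treated control wells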); details: Plasmodium falciparum HB3 blood-stage proliferation; at 28.7 µM (top of the series) unless noted
# Summary of the method: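 P. falciparum HB3 grown in erythrocytes (0.3% parasitemia, 2.5% hematocrit final) with compound for 72 h at 37 C, 5% CO2. Parasite DNA detected by SYBR Green after saponin/triton lysis overnight; normalized to 0.29 uM artemisinin and DMSO.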
# [13] = Identifying Small Molecule Inhibitors of Pancreatic Cancer Stem Cells (SN12C, Adherent) (AID 1259358; active means well fitted curve in the direction sought with a large enough effect; an effect the other way counts as inactive or inconclusive;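 further: cell survival measured after 48 h of compound exposure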)
# Summary of the method: (§3)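 Endpoint: ATP-based luminescence, 48 h drug exposure. Bortezomib at 9.2 uM final as full-kill control; DMSO vehicle as negative control; activity normalized between vehicle and cell-free wells.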
# [14] = Identifying Small Molecule Inhibitors of Pancreatic Cancer Stem Cells (SN12C, Spheroid) (AID 1259360; active means well fitted curve in the direction sought with a large enough effect; an effect the other way counts as inactive or inconclusive;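 further: 100% = DMSO-treated cells and 0% = wells without cells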); details: Potency: SN12C spheroid viability
# Summary of the method: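 After a 4 h attachment period, compounds were pinned into wells and cultures held 48 h under standard incubator conditions. Viability was then measured as CellTiter-Glo luminescence following 10 min at room temperature.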
# [15] = Identifying Small Molecule Inhibitors of Pancreatic Cancer Stem Cells (A278, Adherent) (AID 1259361; active means well fitted curve in the direction sought with a large enough effect; an effect the other way counts as inactive or inconclusive; further: nearly all actives have a fitted effect of over 35% in size)
# Summary of the method: as §3
SMILES,"parasite growth, % of DMSO control [1]","parasite growth remaining, % of DMSO control (lower = more inhibition) [2]","growth, % of control [3]","cell viability, % of control (lower = more cytotoxic) [4]",viability (% of control) [5],Potency [6],Potency [7],Potency [8],Potency [9],Potency [10],"parasite growth, % of control (lower = inhibition) [11]","remaining proliferation (% of control), lower = more inhibition [12] [%]",Potency [13],Potency [14],IC50 (viability decrease) [15]
O=[N+]([O-])c1ccc(Nc2ccccc2-c2ccccc2)c2nonc12,33.4%,83.4%,75.1%,145%,88.7%,inactive,inactive,inactive,inactive,inactive,–,–,–,–,–
Cc1ccccc1C(C(=O)NC1CCCCC1)N(C(=O)CNc1ccc(C#N)cc1)c1cccc(F)c1 (stereo not given),145%,93.3%,530%,161%,128%,inactive,inactive,inactive,inactive,inactive,75.5%,–,–,–,–
O=C1C(c2c(O)[nH]c3ccccc23)=Nc2ccccc21,90.1%,86.5%,98.4%,52.3%,68.6%,inactive,inactive,0.469 µM (active),26.4 µM (active),29.6 µM (active),73.7%,–,–,–,–
CN(C)N=Nc1nc[nH]c1C(N)=O,86.1%,94.4%,61.9%,123%,121%,inactive,inactive,18.7 µM (active),inactive,inactive,87.6%,–,–,–,–
C[C@@H]1O[C@@H](O[C@H]2CC[C@@]3(C)[C@H](CC[C@@H]4[C@H]3C[C@@H](O)[C@]3(C)[C@@H](C5=CC(=O)OC5)CC[C@]43O)C2)C[C@H](O)[C@@H]1O[C@H]1C[C@H](O)[C@H](O[C@H]2C[C@H](O)[C@@H](O)[C@@H](C)O2)[C@H](C)O1 (stereo in doubt),57.6% [at 57.5 µM],91.8% [at 57.5 µM],57% [at 57.5 µM],7.85% [at 92.2 µM],4.87% [at 92.2 µM],inactive,inactive,0.34 µM (active),0.215 µM (active),0.241 µM (active),67.5% [at 57.5 µM],–,–,–,–
C[C@]12CCC3=C4CCC(=O)C=C4CC[C@@H]3[C@H]1CC[C@@]2(O)CC#N,92.8%,97.5%,93%,106%,107%,inactive,inactive,inactive,inactive,inactive,71%,–,–,–,–
COc1cc(N2CCN(C)CC2)ccc1Nc1nc(N)c(C(=O)c2c(Cl)cccc2Cl)s1,20.2%,8.77%,21.1%,72.5%,49.7%,inactive,inactive,13.2 µM (active),16.6 µM (active),10.5 µM (active),–,–,–,–,–
Cc1ccc(C(=O)N(CCCN)[C@@H](c2oc3cc(Cl)ccc3c(=O)c2Cc2ccccc2)C(C)C)cc1,4.68%,8.7%,–,8.98%,3.72%,inactive,inactive,inactive,inactive,inactive,8.99%,–,–,–,–
OCCn1cc(-c2ccc3c(c2)CCC3=NO)c(-c2ccncc2)n1,67.4%,83.9%,89.4%,4.73%,76.4%,inactive,inactive,26.4 µM (active),inactive,–,–,73.4,inactive,inactive,16.6 µM (active)
COc1ccc2ccc(=O)oc2c1CC=C(C)C,94.2%,15.6%,80.3%,124%,97.4%,inactive,inactive,23.5 µM (active),7.43 µM (active),inactive,73.4%,–,–,–,–
Nc1nc(Cl)nc2c1ncn2[C@@H]1O[C@H](CO)[C@@H](O)[C@H]1F,81.5%,97.5%,96.1%,159%,13.2%,inactive,inactive,inactive,inactive,inactive,63.9%,–,–,–,–
COc1ccc(C=CC(=O)Nc2ccccc2C(=O)O)cc1OC,24.6%,90.5%,32%,188%,104%,2.64 µM (active),2.64 µM (active),inactive,inactive,inactive,48.9%,–,–,–,–
COc1cc2ncn(-c3cc(OCc4ccccc4S(C)(=O)=O)c(C#N)s3)c2cc1OC,76.2%,103%,–,146%,95.9%,inactive,inactive,16.6 µM (active),inactive,–,75.9%,–,–,–,–
